# Assay results: PubChem BioAssay (NCI)
# This is part of a sample that, as a whole, favours compounds with a hit. Of some 79,000 tested, about 15% had one in any assay. Values without a mark were called inactive. Calls of active or inactive are those of the source. No stated cut-off is given here; in the data, active means growth inhibition above about 70%; inactive means the rest.
# Assay: NCI Yeast Anticancer Drug Screen. Data for the mec2-1 strain (AID 157)
# Details: S. cerevisiae mec2-1 strain, at 50.0 µM (retest, dose inferred, filed as 5.0), hits give high values
# How it was run: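 Test agents were screened against the mec2-1 yeast strain, with defined DNA repair or cell cycle alteration. Growth was scored as inhibition against vehicle-only controls.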
row,Compound,growth inhibition
1,Fc1ccc2[nH]ccc2c1,13%
2,C=C1C(=O)[C@]23C[C@H]1CC[C@H]2[C@@]12CO[C@@H](O)[C@@H]1C(C)(C)[C@@H](O)C[C@@H]2OC3=O,79% (active)
3,N#Cc1ccc([N+](=O)[O-])cc1C#N,97% (active)
4,N=C(N)c1ccc(Oc2ccc(Oc3ccc(C(=N)N)cc3)cc2)cc1,68%
5,CCC=Nc1c(O)cc(-c2ccccc2)n(C)c1=O,75% (active)
6,COc1ccc(CN2CCCN(Cc3ccc(OC)cc3OC)C2c2cc(Cl)ccc2O)c(OC)c1,98% (active)
7,CCN(CC)c1ccc(/C=C2/C[N+](C)(C)C/C(=C/c3ccc(N(CC)CC)cc3)C2=O)cc1,91% (active)
8,O=P1(Cc2ccccc2)c2ccccc2-c2ccccc21,99% (active)
9,CN(C)CCCNc1cc(O)c2c(c1O)C(=O)c1ccccc1C2=O,94% (active)
10,CCCCC#CC(=O)OCCCCC,1%
11,CCCCCCN(CCCCCC)CCC(=O)c1ccc2cc(Cl)c3ccccc3c2c1,95% (active)
12,CC(C)C1=C2CCC3(C)C(CCC4C5C6OCC5(CCC6(C)C)CCC43C)C2(C)CC1 (stereo not drawn),40%
13,O=C(CC(O)(CC(=O)OCc1ccccc1)C(=O)OCc1ccccc1)OCc1ccccc1,-27%
14,CCc1c(C)[nH]c2c([N+](=O)[O-])cccc12,-14%
15,CSc1ncc2c(n1)-c1ccccc1OC2NC1CC1 (stereo not drawn),16%
16,CC(C)c1cc(O)c2c(c1O)C1CC3C(C)(C)CCC[C@]23C(=O)O1 (stereo partly drawn),82% (active)
17,O=C1C(=O)c2cc(Br)cc([N+](=O)[O-])c2-c2ccc(Br)cc21,96% (active)
18,NSc1ccccn1,93% (active)
19,CCCCCCCCCCCCOC(=O)C[n+]1cccc(C(=O)Nc2ccccc2)c1,99% (active)
20,NC(=S)SCCC(=O)O,-21%
21,O=C(O)Cc1ccc2c3c(cccc13)CC2,94% (active)

# Same assay, conditions: S. cerevisiae mec2-1 strain, at 50.0 µM, hits give high values
row,Compound,growth inhibition
1,CC(=O)Sc1ccc(Br)cc1,36.9%
2,CC(C)OCc1cccc2ccnc(COC(C)C)c12,25.6%
3,Nc1ccc2c(c1)C(=O)c1ccccc1-2,26.1%
4,O=C1Nc2ccc([N+](=O)[O-])c3c([N+](=O)[O-])ccc1c23,47.4%
5,Cc1ccc(NC(=O)Oc2ccc(C(C)(C)C)cc2Br)cc1NC(=O)Oc1ccc(C(C)(C)C)cc1Br,60%
6,O=C1C(Cl)=C(Nc2ccc(S(=O)(=O)O)cc2)C(=O)c2ccccc21,99.6% (active)
7,N/C(=N\OC(=O)Nc1ccccc1)c1ccccc1,33%
8,O=C1c2ccccc2C(=O)c2cc(N3C(=O)C=CC3=O)ccc21,92% (active)
9,CCCCN=C(c1ccc(O)cc1)c1ccc(OC)cc1O,18.6%
10,Cc1ccc(S(=O)(=O)c2cc(O)c(O)c3ccc(Br)cc23)cc1,98.5% (active)
11,CC(C)(C)NC(=S)N/N=C/c1cc(Cl)cc(Cl)c1O,90% (active)
12,Oc1ccc2c(c1)OCC1c3ccccc3OC21 (stereo not drawn),64.3%
13,OCCSC(=S)Nc1ccc(Cl)c(Cl)c1,99.7% (active)
14,CCCC[N-]CC(O)C[NH-].O=C(O)CC(=O)O.[Pt+2] (stereo not drawn),23.2%
15,N=C(N)c1cccc(-c2ccc(-c3ccccc3)o2)c1,89.8% (active)
16,C#CC(CC(C)C)(CC(C)C)OC(=O)Nc1ccccc1,97.3% (active)
17,CCCCOc1ccc(-c2c(COC(=O)NC)c(COC(=O)NC)c(C)n2C)cc1,89.5% (active)
18,O=C(Nc1cccc2ccccc12)OCCCCCCl,97% (active)
19,C=CCOc1ccc(/C=N/NC(N)=S)cc1,87.3% (active)
20,Fc1ccc2[nH]ccc2c1,28.8%
21,C=C1C(=O)[C@]23C[C@H]1CC[C@H]2[C@@]12CO[C@@H](O)[C@@H]1C(C)(C)[C@@H](O)C[C@@H]2OC3=O,-5.25%
22,N#Cc1ccc([N+](=O)[O-])cc1C#N,99.8% (active)
23,N=C(N)c1ccc(Oc2ccc(Oc3ccc(C(=N)N)cc3)cc2)cc1,83.8% (active)
24,CCC=Nc1c(O)cc(-c2ccccc2)n(C)c1=O,11.9%
25,COc1ccc(CN2CCCN(Cc3ccc(OC)cc3OC)C2c2cc(Cl)ccc2O)c(OC)c1,51.4%
26,CCN(CC)c1ccc(/C=C2/C[N+](C)(C)C/C(=C/c3ccc(N(CC)CC)cc3)C2=O)cc1,78.5% (active)
27,O=P1(Cc2ccccc2)c2ccccc2-c2ccccc21,91.1% (active)
